Test results reported in PubChem BioAssay AID493027 (The Scripps Research Institute Molecular Screening Center, 2011).
About 45 (2%) of roughly 2,000 compounds were called active.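 Rule for the calls: active = inhibition above the screen-wide mean inhibition plus 3 SD (cut at about 44% in these data); inactive = the rest.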 For the sample, actives were picked, then their nearest neighbours and some compounds at random.

Each compound was assayed against Perilipin-1 (Homo sapiens) + 1-acylglycerol-3-phosphate O-acyltransferase ABHD5 (Homo sapiens) (UniProt O60240+Q8WTS1) (assay: ABHD5-PLIN1 interaction inhibitors, pilot screen, cell lysate, split luciferase complementation, luminescence, NIH validation set (AID 493027;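 note: 0% = DMSO wells with the 100% control not disclosed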)). Conditions: split G. princeps luciferase complementation, 4 h; at 7.9 µM, active compounds read high.
Sequence of Perilipin-1 (Homo sapiens) + 1-acylglycerol-3-phosphate O-acyltransferase ABHD5 (Homo sapiens) (O60240 whole entry, looked up): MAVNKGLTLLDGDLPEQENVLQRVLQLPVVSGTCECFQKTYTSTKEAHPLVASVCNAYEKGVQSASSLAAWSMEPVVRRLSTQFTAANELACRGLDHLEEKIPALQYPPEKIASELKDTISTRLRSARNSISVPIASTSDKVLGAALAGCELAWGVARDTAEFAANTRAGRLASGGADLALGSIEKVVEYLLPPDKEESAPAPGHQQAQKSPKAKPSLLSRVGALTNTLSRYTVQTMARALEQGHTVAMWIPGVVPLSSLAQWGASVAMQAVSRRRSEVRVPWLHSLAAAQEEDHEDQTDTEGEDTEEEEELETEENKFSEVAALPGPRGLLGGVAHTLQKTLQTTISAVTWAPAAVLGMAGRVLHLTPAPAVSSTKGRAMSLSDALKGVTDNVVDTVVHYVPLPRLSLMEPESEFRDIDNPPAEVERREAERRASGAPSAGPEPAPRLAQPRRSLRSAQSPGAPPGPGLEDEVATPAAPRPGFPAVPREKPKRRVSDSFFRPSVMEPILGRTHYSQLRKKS
Sequence of Perilipin-1 (Homo sapiens) + 1-acylglycerol-3-phosphate O-acyltransferase ABHD5 (Homo sapiens) (Q8WTS1 whole entry, looked up): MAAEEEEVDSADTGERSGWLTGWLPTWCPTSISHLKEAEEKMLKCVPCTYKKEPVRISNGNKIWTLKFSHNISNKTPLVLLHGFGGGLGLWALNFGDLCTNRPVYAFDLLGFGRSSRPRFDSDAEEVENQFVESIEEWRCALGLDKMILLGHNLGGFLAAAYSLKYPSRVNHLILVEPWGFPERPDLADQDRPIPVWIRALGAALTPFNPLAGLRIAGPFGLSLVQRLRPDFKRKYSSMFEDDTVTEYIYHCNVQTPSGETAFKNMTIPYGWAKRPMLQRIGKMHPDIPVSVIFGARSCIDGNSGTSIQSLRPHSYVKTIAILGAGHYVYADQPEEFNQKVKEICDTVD

inhibition, active:
O=C1C=CC(=O)C(C2=C3C(=O)N(CCc4ccccc4)CC(=O)N3CCC2)=C1 68.9%
Cc1ccc(C2=NOC(=O)/C2=C\C=C\c2ccccc2)cc1 95.6%
COc1ccc(/C=C/C(=O)c2cc3cccc(OC)c3oc2=O)cc1 60.6%
COc1ccc(O)c(C(=O)/C=C/c2cc3ccccc3o2)c1 66.9%
CC1(C)c2ccccc2N2CC(=O)NC21/C=C/c1ccco1 (stereo not given) 47.4%
COC(=O)C1=C(C)N(Cc2ccco2)C(=O)/C1=C\c1ccc([N+](=O)[O-])cc1 86%
CC(C)N1C(=O)/C(=C\c2nc3ccccc3c(=O)[nH]2)c2ccccc21 70.2%
CCN1/C(=C/C=C/C=C/c2sc3ccccc3[n+]2CC)Sc2ccccc21 52.7%
O=C(c1ccco1)N(CCC(c1ccccc1)c1ccco1)Cc1ccco1 (stereo not given) 56.6%
COc1ccc(CN(CCC(c2ccccc2)c2ccc(OC(C)C)cc2)C(=O)CCl)cc1OC (stereo not given) 64.4%
CS(=O)(=O)Oc1ccc2c(c1)O/C(=C\C=C\c1ccccc1)C2=O 58.8%

inhibition, inactive:
O=c1cc(CN2CCN(c3cccc(Cl)c3)CC2)c2cc(O)c(-c3ccccc3)cc2o1 1.13%
COc1cc(=O)n(C)c2ccccc12 -0.74%
COc1ccc2oc(=O)c(C(=O)N3CCN(c4ccccc4)CC3)cc2c1 9.05%
COc1cccc(OCc2cc(C3Nc4ccccc4C(=O)N3Cc3ccco3)ccc2OC)c1 (stereo not given) 42.9%
COc1ccc2[nH]c3c(=O)n(/N=C/[C@H]4C(C)C=C(C)CC4C)c(=O)[nH]c3c2c1 (stereo not given in full) 23.9%
Cn1c(=S)n(C)c2ccccc21 -7.95%
OCCC1CN(Cc2nc(-c3ccccc3)cs2)CCN1Cc1ccc(F)cc1 (stereo not given) -1.6%
CCCN1CCC(NC(=O)Nc2ccc(Br)cc2)CC1 -9.54%
COc1ccccc1C(CCN(Cc1ccccc1)C(C)=O)c1ccco1 (stereo not given) 9.44%
COc1ccc2[nH]c(C)c(CN3CCC(C)CC3)c(=O)c2c1 -4.96%
COc1cc(OC)cc(C(=O)N[C@@H](CCSC)c2nc3ccccc3[nH]2)c1 2.97%
COc1ccc(CCN=CC2=C(O)CC(C)(C)CC2=O)cc1 -4.85%
Cc1ccc(NCCC(=O)c2ccccc2)cc1Cl -2.97%
OC(C#CCN1CCCC1)(c1ccccc1)c1cccnc1 (stereo not given) 0.07%
CC(CN1c2ccccc2Sc2ccccc21)N(C)C (stereo not given) -9.88%
CC(C)CCC1(CCNC(C)c2cccs2)CCOC(C)(C)C1 (stereo not given) -4.9%
Cc1cc(-c2nn(-c3ccccc3F)cc2CN2CCC(O)CC2)c(C)s1 -2.82%
CC(=O)/C=C/c1ccc(C)o1 18.2%
CC1(C)CC(=O)c2cc(O)ccc2O1 -2.35%
O=C(/C=C/c1ccccc1)NC(=O)c1ccccc1O 4.79%
CCCC(=O)Nc1ccccc1NC(C)=O -6.46%
COc1ccc2c(c1O)Cc1ccccc1C2=O 12%
C=CCc1ccc(OCC(O)COc2ccc(CC=C)cc2OC)c(OC)c1 -1.62%
c1ccc2c3c(c(CN4CCCCC4)cc2c1)COC3 -4.68%
Fc1ccc(-n2cc(CNCCc3ccccn3)c(-c3ccccc3Cl)n2)cc1 1.9%
CCOC(=O)C1=C(C)NC(C)=C(C(=O)OC)C1c1cccc([N+](=O)[O-])c1 (stereo not given) 8.95%
COC(=O)c1cc(COc2ccc3ccc(=O)oc3c2)c(C)o1 -9.09%
COc1ccc(C2C(C#N)=C(N)Oc3cc(C)[nH]c(=O)c32)c(OC)c1OC (stereo not given) -14.5%
COc1cc2c(cc1OC)/C(=C/c1ccc(Cl)cc1)C(=O)OC2 27.4%
CC(=O)N(C(C)=O)c1nc2nc(C)cc(C)n2n1 -0.49%
COc1ccc(C2C3C(C)=NN=C3CC(C)(O)C2C(C)=O)cc1 (stereo not given) -2.63%
CC[n+]1ccc2cc(OC)c(OC)cc2c1Cc1ccc(OC)c(OC)c1 -12.6%
CC(C)C1Cc2[nH]c(=O)c(C(=O)O)cc2CO1 (stereo not given) -7.52%
COc1ccc(-c2c(NC(=O)c3ccco3)n(C)c3ccccc3c2=O)cc1 -10.8%
N/C(=N\OS(=O)(=O)c1ccc2ccccc2c1)c1cccnc1 0.01%
COc1ccc(C(=O)OCc2cc3cccc(C)c3[nH]c2=O)cc1 -1.47%
COC(=O)c1ccc(=O)n(Cc2ccco2)c1 12.2%
CN(C)CCCN1c2ccccc2Sc2ccccc21 -3.33%
COc1ccc(C(=O)Oc2ccc3c(C)cc(=O)oc3c2C(C)=O)cc1 0.69%
CCN(CCCCCN(C)C)Cc1cc2ccccc2o1 -7.75%
COc1ccc2oc(=O)c(C(=O)Nc3ccccc3-c3ccccc3)cc2c1 -7.96%
Cc1cc(C(=O)Nc2ccccc2C(=O)N2CCCCC2)ccc1[N+](=O)[O-] -3.48%
COCCCN1C(=O)/C(=C\c2cccs2)C(C(=O)OC)=C1C 3.99%
CCc1cc2c(=O)c(-c3nc(C)cs3)coc2cc1OC(C)C(=O)NCCO (stereo not given) -3.43%
CC(=O)Oc1ccc(C(=O)O)cc1OC(C)=O 2.2%
CC(CCc1ccccc1)NC(=O)/C=C/c1ccccc1 (stereo not given) 2.76%
CCN(CC)C(=O)c1ccc(O)c(OC)c1 -1.24%
CC1(C)CC(CC(=O)Nc2nccs2)(c2ccccc2)CCO1 (stereo not given) -1.2%
COc1cc2c(cc1OC)-c1cc(OCc3ccccc3Cl)nc(=O)n1CC2 15.9%
CN=C1c2cc3cc(OC)ccc3n2CCN1C 3.44%
CCOc1ccc(CC2CCC(=O)NC2=O)cc1 (stereo not given) 3.55%
COc1cccc(-n2c(C)c3c(OC)cccc(=O)c3c2C)c1 12%
CCCOc1ccc(-c2cc(C(=O)NCC3CCCO3)c3ccccc3n2)cc1 (stereo not given) -2.49%
COc1cc2c(cc1OC)-c1nnc(C)n1C(C)(C)C2 -2.21%
